This is a sample that favours compounds with a hit; in the whole collection about 6.2% have one here.
HT1080 IDH1KD tx: toxicity to HT-1080 IDH1 knockdown cells (counter line); HT-1080 IDH1 knockdown viability, ATP luminescence, 48 h; Potency, µM (highest dose often 46.1 µM), without a hit: at the highest dose activity, negative = toxicity, usual class: cytotoxic; 360,000 tested, 2% active; AID 686971;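 also: 0% = DMSO wells and -100% = cell-free medium wells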
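Cytotoxicity counter-line: IDH1KD HT-1080, 48 h, CellTiter-Glo. Curves classed by r2, magnitude and activity.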
S2 tox: reduces viability in counter-screen for ATXN expression inhibitors; S2 cells (HEK-293 line with an ATXN2-luciferase reporter) viability, CellTiter-Fluor protease fluorescence, 24 h; Potency, µM (series often up to 56.7 µM), most hits filed as cytotoxic; 400,000 tested, 0.49% active; AID 651635; also: nearly all actives have a fitted effect of over 40% in size
ATXN2 expr inh: reduces ATXN2 reporter expression in HEK-293 cells. HEK-293 ATXN2-luciferase reporter, luminescence, 24 h. Potency, µM (doses to about 57 µM), for the others: top-dose activity change, negative = inhibition, hits mostly inhibitors. 360,000 tested, 0.72% active; also: % is scaled to controls: 0 for no effect and ±100 for the full control effect; nearly all actives have a fitted effect of over 55% in size
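qHTS (up to 57 uM final) was run with 24 h compound exposure of reporter cells at 37 °C. Each well was multiplexed: SteadyGlo luminescence measured ATXN2-luciferase expression after a fluorogenic Gly-Phe-AFC viability readout (25 uM final).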
HT1080NT lethal: kills 2HG-producing HT-1080-NT fibrosarcoma cells; HT-1080-NT fibrosarcoma viability, CellTiter-Glo ATP luminescence, 48 h; Potency, µM (highest dose often 46.1 µM), for inactives: top-dose activity, negative = less viability, hits mostly cytotoxic; 360,000 tested, 1.6% active; AID 686970;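 also: NT is the 2HG producing partner of a matched IDH1 knockdown line; 0% = DMSO-treated cells and -100% = media-only wells without cells; nearly all actives have a fitted effect of over 55% in size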
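HT-1080-NT fibrosarcoma cells (2HG-overproducing), 750 cells/well in RPMI with 5% FBS, dosed after 2 h and incubated 48 h at 37C. CellTiter-Glo luminescence normalized to DMSO and no-cell wells; concentration-response curves fitted and classed.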
KB-V1 cytotox: KB-V1 MDR subline cytotoxicity | KB-V1 MDR cells viability, CellTiter-Glo, 72 h | Potency, µM (series often up to 46.1 µM), hits mostly cytotoxic | 400,000 tested, 3.4% active | AID 1347076; also: % is scaled to controls: 0 for no effect and ±100 for the full control effect; nearly all actives have a fitted effect of over 60% in size
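KB-V1 cells (P-gp-expressing MDR subline of KB-3-1) in phenol-red-free DMEM with 10% FBS were exposed to library compounds over a concentration series for 72 h at 37 degrees C. Viability read by CellTiter-Glo luminescence; concentration-effect curves fitted after normalization.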
KB-3-1 cytotox: KB-3-1 parental cell cytotoxicity; KB-3-1 viability, CellTiter-Glo ATP luminescence, 72 h; Potency, µM (titrated, usually from 46.1 µM), hits mostly cytotoxic; 400,000 tested, 1.4% active; AID 1347075; also: % is scaled to controls: 0 for no effect and ±100 for the full control effect; nearly all actives have a fitted effect of over 60% in size
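Viability of parental KB-3-1 cells, measured by CellTiter-Glo luminescence, followed a 72 h incubation at 37 °C with pinned compounds in phenol-red-free DMEM containing 10% FBS.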
* hit, by the source's call; i = inactive; ? = inconclusive; · = no result shown; ! = repeats disagree; [ ] = dose if it differs, or a comment. Calls follow the shape of the dose curve; as a rule, active = well fitted curve in the direction sought with a large enough effect; inconclusive = small, poorly fitted or top-dose-only effect, or another doubt; inactive = no such curve, though single readings can be large; an effect the other way counts as inactive or inconclusive. Potency is read from the fitted curve at half-maximal effect.

SMILES	HT1080 IDH1KD tx	S2 tox	ATXN2 expr inh	HT1080NT lethal	KB-V1 cytotox	KB-3-1 cytotox
O=C(CCn1nc(-c2ccccc2)c2ccccc2c1=O)NN1CCOCC1	17.9%	i	-8.8%[11.3 µM]	4.7%	i	?
COc1ccc(CNC(=O)C2CCCN(S(=O)(=O)c3ccc4c(c3)CCCN4C(C)=O)C2)cc1 (stereo not drawn)	-2.2%	i	0.0%	-8.0%	i	20.6µM*!
COc1ccccc1-n1cc([C@@H]2C[C@H]3CN(c4ccccc4)C(=O)[C@]34CCCN24)cn1	5.8µM*	?	?	?	7.31µM*	i
C/C(=N\NC(=O)c1ccc(CN2CCc3ccccc3C2)cc1)c1ccccc1O	20.6µM*	i	15.8µM*	?	?	14.6µM*
COc1cc(OC)c(NC(=O)c2cc(C(C)=O)n3ccccc23)cc1Cl	·	·	·	·	i	i
CC(NC(=O)C12CC3CC(CC(C3)C1)C2)C(=O)NN=Cc1ccc([N+](=O)[O-])o1 (stereo not drawn)	-0.4%	?	?	-1.5%	?	?
CC(C)N1C(=O)c2ccccc2C1C(=O)NC1CCCCCC1 (stereo not drawn)	1.8%	i	-18.2%	0.4%[9.24 µM]	i	i
CCc1ccc(C2CC(=O)Nc3c2c(=O)n(C)c2ncnn32)cc1 (stereo not drawn)	·	i	-13.7%	·	?	i
Cc1ccccc1NC(=O)c1oc(=O)c2ccccc2c1-c1ccccc1	-8.1%	i	-9.2%	-14.4%	i	i
O=C(C[C@@H]1C[C@H]2c3cc(NC(=O)c4cccnc4)ccc3O[C@H]2[C@H](CO)O1)NCc1ccc(Oc2ccccc2)cc1	?	?	?	?	i	18.4µM*
CCS(=O)(=O)c1ncc(Cl)c(C(=O)Nc2ccc(S(=O)(=O)N3CCC(C)CC3)cc2)n1	3.66µM*	14.1µM*	-23.5%	2.91µM*	10.3µM*	?
Cc1ccc(-c2c[n+](CC(=O)c3ccc(Br)cc3)c3n2CCCCC3)cc1	?	?	?	20.6µM*	i	?
Cc1cc2c(cc(C(=O)OCC(=O)NC3CCCCC3)n2C)o1	-15.2%	i	19.6%	-18.5%	?	i
Cc1ccc(Cn2c(C)c(C(=O)NCc3cccc(C(F)(F)F)c3)sc2=O)cc1	0.6%	i	5.6%	-12.0%	?	i
CCOc1cc2c(c3c1C(c1ccccc1)N(S(=O)(=O)c1ccc(C)cc1)C3)C(=O)C=CC2=O (stereo not drawn)	11.6µM*	6.31µM*	?	6.51µM*	?	?
CCOC(=O)C(C)(C)N(Cc1cccc(C)c1)S(=O)(=O)c1cccc([N+](=O)[O-])c1	-7.9%	i	-23.4%	-0.6%	7.31µM*	16.4µM*
COc1ccc(NC(=O)c2ccc(OC(=S)N(C)c3ccc(OC)cc3)cc2)cc1	-23.9%	?	-38.5%	-26.2%	i	i
NS(=O)(=O)c1ccc(CCNc2ncnc3c2cnn3-c2cccc(Cl)c2)cc1	·	?	?	·	i	i
COc1cccc(-n2cnc3sc(C)c(C)c3c2=O)c1	-0.7%	i	20.9%	-0.6%	20.6µM*	i
COc1cccc(CN2CCSCC2)c1OC	3.7%	i	-2.1%	11.0%	i	i
COc1ccccc1NC(=O)CSc1nnc2c(n1)[nH]c1ccccc12	·	?	3.4%	·	11.6µM*	i
CCCCNC(=O)C(=O)Nc1ccc2c(c1)N(S(=O)(=O)c1cccs1)CCC2	8.2µM*	?	·	?	2.31µM*	2.06µM*
O=C(NCC1OCCc2ccccc21)c1ccc(NC(=O)c2ccccc2Cl)cc1 (stereo not drawn)	-2.8%	i	-15.8%	-26.2%	?	i
CC(NCc1ccc(OCc2ccc(Cl)cc2)cc1)C(O)c1ccccc1 (stereo not drawn)	18.4µM*	?	?	23.1µM*	?	?
CCCNC(=O)c1noc2c1CCc1cc(OC)ccc1-2	1.6%	i	17.9%	4.9%	i	i
SMILES	HT1080 IDH1KD tx	S2 tox	ATXN2 expr inh	HT1080NT lethal	KB-V1 cytotox	KB-3-1 cytotox
COc1ccccc1OCc1ccc(C(=O)N2CCN(C(=O)c3ccco3)CC2)cc1	0.1%	i	2.4%	12.6%	5.17µM*	i
Cc1c2ccccc2nc2c(F)c(NCCO)c(F)c(F)c12	-3.8%	i	8.0%	-6.5%	?	i
Cc1cc(NC(=O)c2cncc(Br)c2)ccc1NC(=O)c1cc2ccccc2o1	-14.4%	15.8µM*	?	-6.1%	?	?
COc1ccccc1N(CC(=O)NC(C)(C)C)C(=O)Cn1nnc(-c2ccc(C)o2)n1	10.5%	i	-7.3%	8.5%	2.31µM*	i
CCCSS/C(CCO)=C(\C)N(C=O)Cc1cnc(C)nc1N	·	i	?	·	·	·
CCCCCCCCN1[C@@H](CC(=O)OC)c2cc(F)ccc2S1(=O)=O	-2.6%	i	-8.3%	6.5%	?	i
CC(C)(C)Cc1nnc(NC(=O)CCC2CCCCC2)s1	3.2%	i	-2.6%	11.3%	i	i
COc1ccc(C=C(C(=O)c2ccccc2)C(=O)c2ccccc2)cc1	?	i	75.1%	18.4µM*	?	?
Cc1ccc(S(=O)(=O)N2CCCCC2c2cccnc2)c(C)c1C (stereo not drawn)	-2.8%	?	·	0.0%	16.4µM*	?

High-throughput results: PubChem BioAssay, National Center for Advancing Translational Sciences (NCATS)
